ERa SRC1 pot: ER-alpha (human) coactivator binding potentiation; P03372; TR-FRET ERalpha-LBD/SRC-Cy5 coactivator binding, 2 h; 100 = basal binding, no effect; coactivator binding (% of control), % at 25.6 µM; actives 1.3% (n = 86,000); AID 639; in the data active = activity above about 200%;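 also: binding measured in presence of low estradiol as agonist stimulus; 0% = peptide alone without receptor and 100% = receptor with peptide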
ERa SRC1 inh: ER-alpha (human) coactivator binding inhibition; P03372; TR-FRET ER-alpha LBD / SRC-1 peptide, estradiol-bound; inhibition, % at 25.6 µM; actives 1.7% (n = 86,000); AID 629; in the data active = inhibition above about 50%;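 also: 0% = receptor plus peptide control and 100% = peptide only without receptor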
HePTP inh: human HePTP phosphatase inhibition; recombinant HePTP phosphatase activity, OD absorbance; inhibition, % at 20 µM; actives 0.64% (n = 110,000); in the data active = inhibition above about 50%;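 also: plate controls were vehicle for no effect and reference inhibitor for full effect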
Candida biofilm: kills Candida albicans biofilms; inhibition, % at 6 µM; C. albicans biofilm + clotrimazole, Alamar Blue; actives 0.14% (n = 85,000);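 active = inhibition above 20%; inactive = inhibition below 20%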;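 also: preformed 24 hr biofilms exposed to compound for 48 hr; 0% = biofilm without compound and 100% = blank killed by clotrimazole plus chlorhexidine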
ERb coact inh: blocks coactivator binding to human estrogen receptor beta | inhibition, % at 25.6 µM | TR-FRET ER-beta LBD / SRC1-Cy5 peptide binding; receptor agonist-loaded with 1 µM estradiol | actives 1.3% (n = 86,000) | AID 633;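 active = compounds whose percent inhibition of the receptor-coactivator binding signal exceeds about 50% in the single-dose screen, limit read from the data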;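 also: 0% = receptor plus peptide wells without compound and 100% = peptide-only wells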
Smad3 FoxH1 inh: blocks human Smad3 binding to FoxH1 peptide. actives 0.29% (n = 88,000). inhibition, % at 25 µM. TR-FRET Smad3/Dy647-FoxH1 peptide binding, europium anti-His. AID 630. P84022;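 active = compounds that reduce the energy-transfer binding signal between the protein and its labelled peptide by more than half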;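 also: 0% = Smad3 plus labelled peptide maximal FRET and 100% = peptide-only background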
Target sequence (P84022 whole entry, looked up): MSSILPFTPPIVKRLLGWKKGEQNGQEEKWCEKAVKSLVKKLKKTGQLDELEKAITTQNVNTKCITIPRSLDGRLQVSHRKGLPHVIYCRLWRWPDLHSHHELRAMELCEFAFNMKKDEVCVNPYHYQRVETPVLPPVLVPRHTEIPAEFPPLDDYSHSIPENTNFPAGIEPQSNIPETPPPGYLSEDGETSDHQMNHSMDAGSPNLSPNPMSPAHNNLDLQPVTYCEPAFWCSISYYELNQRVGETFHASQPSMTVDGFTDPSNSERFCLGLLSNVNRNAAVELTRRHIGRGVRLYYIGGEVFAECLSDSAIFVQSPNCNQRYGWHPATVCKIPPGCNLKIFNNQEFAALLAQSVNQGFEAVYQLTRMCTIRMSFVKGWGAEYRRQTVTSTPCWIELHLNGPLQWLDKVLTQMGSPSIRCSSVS
Active calls of the source: *; . = no result given; [ ] = another dose, or the depositor's remark. Sampled rows, rich in hits. Any-hit rate of the full collection: about 2.9%.

SMILES	ERa SRC1 pot	ERa SRC1 inh	HePTP inh	Candida biofilm	ERb coact inh	Smad3 FoxH1 inh
O=C(COc1ccc2ccccc2c1)Nc1ccc(N2CCOCC2)c(Cl)c1	.	.	1	.	.	.
O=C(NCc1ccco1)c1cc2ccccc2c(=O)o1	67	57*	8	2	47	3
CC(=O)N1CCN=C1SCc1ccc(C)cc1	119	3	1	-15	-3	-6
O=[N+]([O-])c1ccc(N/C(=N/S(=O)(=O)c2ccc(Cl)cc2)c2ccccc2)cc1	.	.	6	.	.	.
CC(/C=C/c1ccc2c(c1)OCO2)=N\NC(=O)c1cccc([N+](=O)[O-])c1	58	68*[fluorescence artefact?]	-6	7	17	15
COc1cc(NC(=O)CSc2nnnn2-c2ccccc2)cc(OC)c1OC	229*[fluorescence artefact?]	11	7	11	9	18
CCCn1c(=NC(C)=O)c(C#N)cc2c(=O)n3cccc(C)c3nc21	59	54*[fluorescence artefact?]	-11	7	47	20
c1cncc(-c2nc3ccccc3o2)c1	99	-3	0	-5	12	10
CCOC(=O)C1=C(C)Nc2ccccc2S1	.	.	-7	.	.	.
Cc1sc2ncnc(Sc3nnnn3-c3ccccc3)c2c1C	202*[fluorescence artefact?]	18	5	4	9	-5
COC(=O)c1cc(=O)n(CCc2ccc(OC)cc2)c(=Nc2ccc(F)c(Cl)c2)s1	114	5	.	9	8	-2
COc1cccc2cc(-c3nc(-c4cccs4)cs3)c(=O)oc12	86	50*[fluorescence artefact?]	-3	4	24	3
O=C(Nc1ccc(-n2nncc2-c2ccco2)cc1)c1cc2ccccc2oc1=O	186	69*	14	0	65*[fluorescence artefact?]	43
CCCCNC(=O)c1cc2ncc(Br)cn2n1	.	.	10	.	.	.
CCOc1nc(C)ccc1-c1noc(-c2ccncc2)n1	233*[fluorescence artefact?]	-6	7	9	-2	1
Cc1c(C(=O)NC2CCSC2=O)cccc1[N+](=O)[O-] (stereo not drawn)	.	.	55*	.	.	.
CCOc1ccc(/C(C)=N/NS(=O)(=O)c2ccccc2)cc1	.	.	9	.	.	.
Cc1cc(Br)c2c(c1)=C(c1sc(N3CCCCCC3)nc1O)C(=O)N=2	179	74*[fluorescence artefact?]	10	-6	50	8
COc1ccc(/C=C2\C(=O)NC(=O)N(c3cc(C)cc(C)c3)C2=O)cc1[N+](=O)[O-]	.	.	-10	.	.	.
Cc1c2n(c3ccccc13)CCNC2c1ccccc1 (stereo not drawn)	.	.	-9	.	.	.
Cc1ccc(C(=O)Nc2ccc(Oc3ccccc3)cc2)o1	.	.	-10	.	.	.
CCOCCCNc1nc2c([nH]1)c(=O)n(C)c(=O)n2C	133	-4	6	6	1	1
CCOC(=O)C1=C(C)NC(=O)NC1c1cc([N+](=O)[O-])ccc1OC (stereo not drawn)	.	.	4	.	.	.
O=C(Cn1c(=O)n(Cc2ccco2)c(=O)c2c3c(sc21)CCCCC3)c1ccccc1	67	66*	.	6	47	7
O=C1NC(=S)SC1=C1CCCC1	39	46	.	5	56*	-2
SMILES	ERa SRC1 pot	ERa SRC1 inh	HePTP inh	Candida biofilm	ERb coact inh	Smad3 FoxH1 inh
Cc1c([C@H]2[C@@H](CC#N)C2(C)C)c2ccccc2n1C	73	63*[fluorescence artefact?]	6	7	69*	12
O=Cc1ccc(OC(=O)c2ccccc2I)cc1	.	.	1	.	.	.
COc1ccc(-c2cn3c(C)c(C(=O)Nc4ccncc4)sc3n2)cc1	345*	-3	1	3	-2	8
CCOC(=O)c1c(NC(=O)CSc2n[nH]c(-c3ccco3)n2)sc(C)c1C	103	3	10	7	0	3
NC(=O)c1c(NC(=O)CSc2nnc(-c3ccco3)n2-c2ccccc2)sc2c1CCC2	28	94*[fluorescence artefact?]	.	4	82*[fluorescence artefact?]	14
COc1ccc(C(=O)CSc2nnc(COc3ccc(Cl)cc3Cl)o2)cc1	.	.	8	.	.	.
COc1nc(C)nc(NC(=O)NS(=O)(=O)c2ccc(C)cc2)n1	80	5	.	5	51*[fluorescence artefact?]	-10
CCOC(=O)c1sc2nc(CC(=O)OC)nc(NCCN(CC)CC)c2c1C	109	-1	.	3	11	-8
O=C(CSc1ncnc2sc3c(c12)CCCCC3)NCc1ccco1	95	3	-15	5	6	0
O=C1COc2ccc(C(=O)COC(=O)c3ccc4ccccc4n3)cc2N1	109	10	7	12	6	20
Cc1ccc(-c2cc(C(=O)O)c3cc(Br)ccc3n2)o1	.	.	104*	.	.	.
CC(C)C(=O)Nc1ccc(C(=O)Nc2ccccc2C(=O)O)cc1	.	.	10	.	.	.
O=[N+]([O-])c1ccc(N=Cc2cc(I)cc(I)c2O)c(O)c1	.	.	76*	.	.	.
O=C(COC(=O)CCOc1ccccc1)NCc1ccco1	92	70*	9	3	62*[fluorescence artefact?]	16
Cc1cc(NC(=O)c2cncc(Br)c2)n(-c2ccccn2)n1	294*	8	-3	1	-5	-2
O=C1/C(=C\c2cccc(Br)c2)SC(=S)N1CN1CCCCC1	.	.	30	.	.	.
CCCN(CCC)S(=O)(=O)c1ccc(NC(=O)Cc2cccs2)cc1	79	63*	.	2	48	5
CC(C)c1ccc(/C=C/C(=O)Nc2ccc(C(N)=O)cc2)cc1	.	.	104*	.	.	.
S=C1NCN(Cc2ccccc2)CN1c1ccccc1	.	.	1	.	.	.
c1ccc(Cn2nnc3c(NCc4ccc5c(c4)OCO5)nc(C4CC4)nc32)cc1	56	79*[fluorescence artefact?]	3	5	43	-11
Cc1cc(C)c(S(=O)(=O)N2CCC(C(=O)NCc3ccc(Cl)cc3Cl)CC2)c(C)c1	91	-4	.	69*	-1	0
COC(=O)Cc1n[nH]c(=O)c2ccccc12	83	-4	.	-1	-6	-17
Cc1ccc(-n2c(C)cc(/C=N/NC(N)=O)c2C)cc1C	.	.	1	.	.	.
O=C(COc1ccccc1[N+](=O)[O-])Nc1ccc(-c2nc3ncccc3o2)cc1	.	.	65*	.	.	.
COc1cc(C2c3c(oc4ccccc4c3=O)C(=O)N2Cc2ccco2)ccc1O (stereo not drawn)	97	2	.	6	-9	1
SMILES	ERa SRC1 pot	ERa SRC1 inh	HePTP inh	Candida biofilm	ERb coact inh	Smad3 FoxH1 inh
COC(=O)c1ccc(NC(=O)c2sc3nc(-c4ccccc4)cn3c2C)cc1	537*[fluorescence artefact?]	39	-3	3	43	1
COCCOC(=O)c1ccc(NC(=O)c2ccc(-c3ccccc3)cc2)cc1	.	.	-4	.	.	.
COc1cc([N+](=O)[O-])cc(/C=N/NC(=O)COc2c(Br)cc(Br)cc2Br)c1O	.	.	79*	.	.	.
Cc1ccc(S(=O)(=O)C(CC(=O)c2cccs2)c2ccc(Cl)cc2)cc1 (stereo not drawn)	.	.	3	.	.	.
CC1(C)Cc2c(c(N3CCOCC3)nc3sc4c(=O)[nH]cnc4c23)CS1	83	30	7	-3	55*[fluorescence artefact?]	5
O=C(Cn1nnc(-c2ccccc2NC(=O)c2ccco2)n1)Nc1ccccc1	286*[fluorescence artefact?]	60*[fluorescence artefact?]	13	3	43	16
CC(NC(=O)c1ccccc1Cl)c1ccccc1 (stereo not drawn)	.	.	98*	.	.	.
O=C(c1ccc2c(c1)OCCO2)N1CCOCC1	.	.	-10	.	.	.
O=C1N=C(N2CCOCC2)S/C1=C\c1ccc2c(c1)OCO2	.	.	-16	.	.	.
CC(C)OC(=O)c1c(-c2ccc(Cl)cc2Cl)csc1NC(=O)CCC(=O)O	.	.	6	.	.	.
Cc1cc(C)c(C(=O)CSc2nnc(-c3ccccc3Br)o2)cc1C	273*[fluorescence artefact?]	4	6	1	17	2
CC(=O)N1CCN=C1SCc1ccccc1	263*[fluorescence artefact?]	4	4	5	4	-4

Screening results as filed in PubChem BioAssay.
